HT1080 IDH1KD tx: kills HT-1080 cells with IDH1 knockdown | HT-1080 IDH1 knockdown viability, ATP luminescence, 48 h | Potency, µM (series often up to 46.1 µM), for inactives: at the highest dose activity, negative = toxicity, usual class: cytotoxic | 2% of 360,000 active;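 further: potency means the concentration at half of the fitted maximal effect; 0% = DMSO wells and -100% = cell-free medium wells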
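IDH1KD HT-1080 cells, 750/well, RPMI + 5% FBS; compound pinned after 2 h settling; 48 h, 37 °C; CellTiter-Glo luminescence; % activity normalised to DMSO and no-cell wells; curves fitted, classed by r2 and efficacy.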
HT1080NT lethal: kills 2HG-producing HT-1080-NT fibrosarcoma cells; HT-1080-NT fibrosarcoma viability, CellTiter-Glo ATP luminescence, 48 h; AID 686970; Potency, µM (series often up to 46.1 µM), inactives show at the highest dose activity, negative = less viability, actives largely listed as cytotoxic; 1.6% of 360,000 active;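 further: NT is the 2HG producing partner of a matched IDH1 knockdown line; potency means the concentration at half of the fitted maximal effect; 0% = DMSO-treated cells and -100% = media-only wells without cells; nearly all actives have a fitted effect of over 55% in size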
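HT-1080-NT fibrosarcoma cells (2HG-overproducing), 750 cells/well in RPMI with 5% FBS, dosed after 2 h and incubated 48 h at 37C. CellTiter-Glo luminescence normalized to DMSO and no-cell wells; concentration-response curves fitted and classed.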
ALOX12 inh: inhibitors of human 12S-lipoxygenase ALOX12; P18054; Potency, µM (doses to about 108 µM), inactives show at the highest dose activity change, negative = inhibition, usual class: inhibitors; 1.1% of 580,000 active; purified 12hLO, xylenol orange hydroperoxide absorbance; AID 1671190; further: potency means the concentration at half of the fitted maximal effect
Target sequence (P18054 whole entry, looked up): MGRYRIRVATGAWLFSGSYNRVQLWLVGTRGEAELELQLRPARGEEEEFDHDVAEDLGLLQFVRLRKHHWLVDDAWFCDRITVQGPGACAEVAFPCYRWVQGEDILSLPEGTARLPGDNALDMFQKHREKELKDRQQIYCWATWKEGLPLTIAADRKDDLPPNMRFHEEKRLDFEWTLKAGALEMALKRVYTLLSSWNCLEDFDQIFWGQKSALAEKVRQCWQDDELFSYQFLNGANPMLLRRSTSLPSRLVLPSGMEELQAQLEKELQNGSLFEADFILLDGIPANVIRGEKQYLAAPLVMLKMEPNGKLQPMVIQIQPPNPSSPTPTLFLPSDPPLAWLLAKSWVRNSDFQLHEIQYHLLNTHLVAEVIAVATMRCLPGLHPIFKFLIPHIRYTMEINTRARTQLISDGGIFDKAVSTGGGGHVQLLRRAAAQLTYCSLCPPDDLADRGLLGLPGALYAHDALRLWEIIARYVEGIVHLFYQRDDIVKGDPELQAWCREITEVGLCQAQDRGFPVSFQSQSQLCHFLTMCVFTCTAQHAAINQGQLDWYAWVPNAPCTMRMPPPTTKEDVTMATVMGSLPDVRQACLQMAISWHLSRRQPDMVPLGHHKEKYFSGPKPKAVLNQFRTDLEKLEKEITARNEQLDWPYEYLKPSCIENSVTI
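Purified human 12hLO at 150 nM in 25 mM Hepes, 0.01% Triton X-100, pH 7.0, preincubated 15 min at room temperature with compound. Reaction started with 40 uM arachidonic acid, 30 min at room temperature. Hydroperoxide measured by Fe-xylenol orange, 573/405 nm absorbance ratio.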
TDP1 cell noCPT: qHTS for Inhibitors of human tyrosyl-DNA phosphodiesterase 1 (TDP1): qHTS in cells in absence of CPT. Potency, µM (doses to about 46.2 µM), inactives show at the highest dose activity change, negative = growth inhibition, usual class: inhibitors. DT40 Tdp1-/- hTDP1 cells, no CPT, ATP luminescence, 48 h. 15% of 420,000 active; further: potency means the concentration at half of the fitted maximal effect; nearly all actives have a fitted effect of over 55% in size
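Growth kinetics read by CellTiter-Glo luminescence after ≥48 hr at 37 °C. Cells: DT40 Tdp1-/- stably carrying human TDP1, 400 per well, compound exposure in the absence of CPT (DMSO vehicle).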
IL1B secr inh: blocks inflammasome-driven IL-1 beta release; THP-1 LPS/ATP IL-1B secretion, AlphaLISA, 16 h; hits give low values; activity change, % at 57.5 µM; 4.7% of 360,000 active; in the data active means activity change below about -50%; inconclusive means mostly about -30% to -49%
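THP-1 cells pretreated 1 hr with compounds (up to 57.5 uM final), then stimulated with LPS (250 ng/mL final) plus ATP (1.25 mM final); secreted IL-1B measured by AlphaLISA after 16 hr, decreased signal indicating inhibition.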
TDP1 cell CPT: growth inhibition of DT40 Tdp1-/-;hTDP1 cells with camptothecin (screen for TDP1 inhibitors); chicken DT40 Tdp1-/-;hTDP1 cells + 20 nM CPT, ATP luminescence, 48 h; Potency, µM (top dose mostly 46.2 µM), without a hit: at the highest dose activity change, negative = growth inhibition, actives largely listed as inhibitors; 12% of 420,000 active; AID 686979; further: potency means the concentration at half of the fitted maximal effect; nearly all actives have a fitted effect of over 55% in size
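Chicken DT40 Tdp1-/- cells complemented with human TDP1, 400 cells/well, exposed to compounds plus 20 nM camptothecin for at least 48 h at 37 C; viability read as ATP content by CellTiter-Glo luminescence.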
An asterisk follows results filed as active; [ ] = another dose, or the depositor's remark. Shown is part of a subset that was picked to be rich in hits. Unless noted, the call rests on the fitted dose curve; in most records, active means well fitted curve in the direction sought with a large enough effect; inconclusive means small, poorly fitted or top-dose-only effect, or another doubt; inactive means no such curve, though single readings can be large; an effect the other way counts as inactive or inconclusive. Unless noted, on the % scale 0 is the no-effect control and ±100 the full control effect.

`CCOCOCc1cc(OC(C)C)ccc1N1C(=O)C[C@@H](C(=O)OC)[C@H]1c1ccc(OC(C)C)c(OC)c1` gave ALOX12 inh -20%.
O=C(C1CC(=O)N(C2CC2)C1)N1CCC(Oc2ccccc2Cl)CC1 (stereo not given) was read as ALOX12 inh -19%.
For NC(Cc1ccc(F)cc1)c1csc(NC(=O)NC(c2ccccc2)c2ccccc2)n1 (stereo not given) the results were HT1080 IDH1KD tx 16µM*, HT1080NT lethal 18µM*, ALOX12 inh inconclusive, TDP1 cell noCPT 13µM*, IL1B secr inh -53* and TDP1 cell CPT 15µM*.
`O=C(CSc1nnc(-c2cccnc2)n1-c1ccccc1)N1CCN(c2ccc(F)cc2)CC1` gave HT1080 IDH1KD tx 5%, HT1080NT lethal 4%, ALOX12 inh inconclusive, TDP1 cell noCPT 21µM*, IL1B secr inh -6 and TDP1 cell CPT inconclusive.
`O=C(NCCc1coc(-c2ccc(F)cc2)n1)Nc1ccc(Cl)cc1` gave ALOX12 inh 13%.
Screening COc1ccccc1CNC(=O)c1ccc(-c2nc(CS(=O)(=O)c3ccc(C)cc3)c(C)o2)cc1 returned ALOX12 inh -1%, TDP1 cell noCPT 23µM* and TDP1 cell CPT inconclusive.
For COc1cc(NC(=O)c2cc3c(N4CCCC4)nc(C)cn3n2)cc(OC)c1OC the results were ALOX12 inh 51%.
Screening COc1ccc(CCNC(=O)CCc2c(C)c3cc4c(C)coc4cc3oc2=O)cc1 returned ALOX12 inh 0%, TDP1 cell noCPT inconclusive and TDP1 cell CPT inconclusive.
`Cc1nc([N+](=O)[O-])c(Br)n1CC(=O)c1ccc(F)cc1` gave HT1080 IDH1KD tx 18µM*, HT1080NT lethal inconclusive, ALOX12 inh -22%, TDP1 cell noCPT 16µM*, IL1B secr inh -97* and TDP1 cell CPT inconclusive.
Cc1ccc(S(=O)(=O)Oc2ccc3c(C)cc(=O)oc3c2)cc1C was read as ALOX12 inh -17%.
`CCCCCCc1cc2cc(S(=O)(=O)c3ccc(F)cc3)c(=O)oc2cc1O` gave HT1080 IDH1KD tx inconclusive, HT1080NT lethal inconclusive, ALOX12 inh inconclusive, TDP1 cell noCPT inconclusive, IL1B secr inh -1 and TDP1 cell CPT 21µM*.
CC12CCC(=O)N1C(C(=O)NCCN1C(=O)S/C(=C\c3ccccc3Cl)C1=O)CS2 (stereo not given) was read as HT1080 IDH1KD tx -2%, HT1080NT lethal -1%, ALOX12 inh -7%, TDP1 cell noCPT inconclusive, IL1B secr inh -12 and TDP1 cell CPT -25%.
Cc1c(C)n(Cc2ccccc2)c2ccc(C(=O)OCCCN(C)C)cc12 was read as HT1080 IDH1KD tx 13µM*, HT1080NT lethal 15µM*, ALOX12 inh -24%, TDP1 cell noCPT 21µM*, IL1B secr inh -109* and TDP1 cell CPT inconclusive.
O=C(CN1CCN(S(=O)(=O)c2ccc(Cl)cc2)CC1)Nc1ccc2c(c1)OCO2 was read as HT1080 IDH1KD tx -13%, HT1080NT lethal -4%, ALOX12 inh -24%, TDP1 cell noCPT 29µM*, IL1B secr inh -19 and TDP1 cell CPT inconclusive.
Screening Cc1[nH]n(-c2ccc(Cl)cc2)c(=O)c1C(=O)c1ccccc1 returned HT1080 IDH1KD tx inconclusive, HT1080NT lethal -28%, ALOX12 inh inconclusive, TDP1 cell noCPT inconclusive, IL1B secr inh -8 and TDP1 cell CPT inconclusive.
For CCN(CC)C(=O)C1CCCN(c2ncnc3c2cnn3-c2cccc(C)c2)C1 (stereo not given) the results were HT1080 IDH1KD tx -13%, HT1080NT lethal -26%, ALOX12 inh -25%, TDP1 cell noCPT 16µM*, IL1B secr inh -56* and TDP1 cell CPT inconclusive.
`Cc1ccc(N=C2C(=O)Nc3ccccc32)cc1` gave HT1080 IDH1KD tx 1%, HT1080NT lethal -1%, ALOX12 inh 0%, TDP1 cell noCPT 4%, IL1B secr inh 17 and TDP1 cell CPT -5%.
Screening CC(Oc1ccc(F)cc1)c1ccnc2nc(/N=C/N(C)C)nn12 (stereo not given) returned HT1080 IDH1KD tx 2%, HT1080NT lethal 4%, ALOX12 inh -18%, TDP1 cell noCPT -7%, IL1B secr inh 25 and TDP1 cell CPT -2%.
Screening N#C/C(=C(/O)c1ccc([N+](=O)[O-])o1)c1nc2ccccc2[nH]1 returned HT1080 IDH1KD tx -1%, HT1080NT lethal 24%, ALOX12 inh -11%, TDP1 cell noCPT 18µM*, IL1B secr inh 0 and TDP1 cell CPT 12µM*.
Screening Cc1ccnc(NC(=O)CCc2ncc(-c3ccccc3F)o2)c1 returned ALOX12 inh 18%.
Screening OC(CC#CCN1CCCCCC1)(c1ccccc1)c1ccc(-c2ccccc2)cc1 (stereo not given) returned ALOX12 inh 18µM*.
CCOc1ccc(OCCOc2ccc(/C=C/C(=O)O)cc2OCC)cc1 was read as HT1080 IDH1KD tx 1%, HT1080NT lethal -1%, ALOX12 inh -6%, TDP1 cell noCPT 3%, IL1B secr inh -8 and TDP1 cell CPT 34%.
COC[C@@H]1[C@H](C(=O)N2CCN(c3ccccn3)CC2)CCC(=O)N1C was read as ALOX12 inh 22%.
CN(C)c1ccc2c(O)cc(=O)n(C)c2c1 was read as HT1080 IDH1KD tx inconclusive, HT1080NT lethal 6%, ALOX12 inh -8%, TDP1 cell noCPT 16µM*, IL1B secr inh 33 and TDP1 cell CPT 15µM*.
`COC(=O)CSc1nnc(-c2sc3ccccc3c2Cl)o1` gave HT1080 IDH1KD tx 3%, HT1080NT lethal 12%, ALOX12 inh 27%, TDP1 cell noCPT -3%, IL1B secr inh 9 and TDP1 cell CPT -3%.
`OCCNCCCOc1cccc(Cl)c1Cl` gave ALOX12 inh 0%, TDP1 cell noCPT 0.21µM* and TDP1 cell CPT 0.19µM*.
`COc1cccc(OC)c1C(=O)OCC(N)=O` gave ALOX12 inh -48%.
